# Source: publication PMC12214610
# Tests used:
# Settings in all cases: virion
# [1] = target: PSME2 (UniProt Q9UL46)
# [2] = target: RTCB (UniProt Q9Y3I0)
# [3] = target: SERBP1 (UniProt Q8NC51)
# [4] = target: SLC25A6 (UniProt P12236)
# [5] = target: SNRPB (UniProt P14678)
# [6] = target: TMED10 (UniProt P49755)
# [7] = target: TMED4 (UniProt Q7Z7H5)
# [8] = target: TNPO3 (UniProt Q9Y5L0)
# [9] = target: TRAPPC14 (UniProt Q8WVR3)
# [10] = target: TRAPPC2L (UniProt Q9UL33)
# [11] = target: TRAPPC9 (UniProt Q96Q05)
# Sequence of TRAPPC9 (Q96Q05 whole entry): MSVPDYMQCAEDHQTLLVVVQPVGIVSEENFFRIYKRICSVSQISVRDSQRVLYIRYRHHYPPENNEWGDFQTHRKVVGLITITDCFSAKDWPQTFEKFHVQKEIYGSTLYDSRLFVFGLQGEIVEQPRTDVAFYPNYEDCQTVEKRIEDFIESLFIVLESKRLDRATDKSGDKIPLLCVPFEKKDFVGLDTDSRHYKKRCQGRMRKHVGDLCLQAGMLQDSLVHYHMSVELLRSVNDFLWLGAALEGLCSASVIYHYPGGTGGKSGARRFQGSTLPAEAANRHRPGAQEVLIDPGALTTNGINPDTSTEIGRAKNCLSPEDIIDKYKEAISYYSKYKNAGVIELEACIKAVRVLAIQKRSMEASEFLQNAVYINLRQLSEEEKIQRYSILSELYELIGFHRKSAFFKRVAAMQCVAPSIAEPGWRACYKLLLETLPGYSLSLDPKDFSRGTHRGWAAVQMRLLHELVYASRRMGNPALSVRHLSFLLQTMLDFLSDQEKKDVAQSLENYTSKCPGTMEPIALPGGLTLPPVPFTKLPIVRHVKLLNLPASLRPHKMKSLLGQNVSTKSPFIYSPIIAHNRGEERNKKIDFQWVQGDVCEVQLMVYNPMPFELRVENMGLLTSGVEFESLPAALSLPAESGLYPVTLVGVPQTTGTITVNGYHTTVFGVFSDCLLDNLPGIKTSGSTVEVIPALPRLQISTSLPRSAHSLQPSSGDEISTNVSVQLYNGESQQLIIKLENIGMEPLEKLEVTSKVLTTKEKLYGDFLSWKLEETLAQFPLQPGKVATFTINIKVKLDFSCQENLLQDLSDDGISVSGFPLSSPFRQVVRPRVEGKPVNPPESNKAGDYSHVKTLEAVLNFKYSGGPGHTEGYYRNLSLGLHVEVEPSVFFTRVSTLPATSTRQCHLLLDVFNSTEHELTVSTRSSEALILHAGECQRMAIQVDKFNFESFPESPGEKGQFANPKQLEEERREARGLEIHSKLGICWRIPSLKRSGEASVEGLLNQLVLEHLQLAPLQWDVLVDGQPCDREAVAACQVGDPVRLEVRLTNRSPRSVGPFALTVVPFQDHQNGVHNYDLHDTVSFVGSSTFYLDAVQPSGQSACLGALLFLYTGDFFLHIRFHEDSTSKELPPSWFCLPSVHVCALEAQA
# [12] = target: VAPA (UniProt Q9P0L0)
# [13] = target: VPS45 (UniProt Q9NRW7)
# [14] = target: YWHAE (UniProt P62258)
# Sequence of YWHAE (P62258 whole entry): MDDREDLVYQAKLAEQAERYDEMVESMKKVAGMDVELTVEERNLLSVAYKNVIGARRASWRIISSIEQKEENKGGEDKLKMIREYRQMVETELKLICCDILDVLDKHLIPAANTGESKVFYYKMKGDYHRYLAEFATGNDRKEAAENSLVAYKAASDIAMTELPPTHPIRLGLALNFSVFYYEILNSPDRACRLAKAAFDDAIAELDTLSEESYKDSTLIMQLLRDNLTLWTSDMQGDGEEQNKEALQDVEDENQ
# [15] = target: VPS51 (UniProt Q9UID3)
# [16] = target: VTI1A (UniProt Q96AJ9)
# [17] = target: XRCC5 (UniProt P13010)
# [18] = target: YWHAG (UniProt P61981)
# [19] = target: YWHAZ (UniProt P63104)
# Sequence of YWHAZ (P63104 whole entry): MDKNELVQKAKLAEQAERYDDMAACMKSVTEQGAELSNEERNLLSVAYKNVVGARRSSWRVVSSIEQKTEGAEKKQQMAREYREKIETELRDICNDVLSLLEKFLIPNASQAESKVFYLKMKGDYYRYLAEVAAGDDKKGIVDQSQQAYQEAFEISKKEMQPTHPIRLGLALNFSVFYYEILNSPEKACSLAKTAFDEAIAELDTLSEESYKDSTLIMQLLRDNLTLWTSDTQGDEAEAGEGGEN
# Sequence of YWHAQ, P27348 (P27348 whole entry): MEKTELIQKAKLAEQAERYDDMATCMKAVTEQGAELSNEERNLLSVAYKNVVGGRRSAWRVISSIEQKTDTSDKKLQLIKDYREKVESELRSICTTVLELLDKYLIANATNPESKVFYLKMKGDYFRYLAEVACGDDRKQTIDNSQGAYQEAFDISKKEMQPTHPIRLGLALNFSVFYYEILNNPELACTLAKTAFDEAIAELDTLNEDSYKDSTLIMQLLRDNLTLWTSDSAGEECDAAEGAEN
# Sequence of STX16, O14662 (O14662 whole entry): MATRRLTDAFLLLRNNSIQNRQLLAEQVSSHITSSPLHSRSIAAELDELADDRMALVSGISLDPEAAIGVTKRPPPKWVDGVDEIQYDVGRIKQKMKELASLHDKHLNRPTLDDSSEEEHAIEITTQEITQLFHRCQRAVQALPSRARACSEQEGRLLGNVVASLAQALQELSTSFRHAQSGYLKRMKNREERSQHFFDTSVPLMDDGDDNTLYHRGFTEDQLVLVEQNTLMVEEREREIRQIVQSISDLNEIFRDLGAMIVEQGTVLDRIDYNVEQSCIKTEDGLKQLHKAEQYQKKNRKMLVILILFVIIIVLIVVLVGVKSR
# Sequence of RTCB (Q9Y3I0 whole entry): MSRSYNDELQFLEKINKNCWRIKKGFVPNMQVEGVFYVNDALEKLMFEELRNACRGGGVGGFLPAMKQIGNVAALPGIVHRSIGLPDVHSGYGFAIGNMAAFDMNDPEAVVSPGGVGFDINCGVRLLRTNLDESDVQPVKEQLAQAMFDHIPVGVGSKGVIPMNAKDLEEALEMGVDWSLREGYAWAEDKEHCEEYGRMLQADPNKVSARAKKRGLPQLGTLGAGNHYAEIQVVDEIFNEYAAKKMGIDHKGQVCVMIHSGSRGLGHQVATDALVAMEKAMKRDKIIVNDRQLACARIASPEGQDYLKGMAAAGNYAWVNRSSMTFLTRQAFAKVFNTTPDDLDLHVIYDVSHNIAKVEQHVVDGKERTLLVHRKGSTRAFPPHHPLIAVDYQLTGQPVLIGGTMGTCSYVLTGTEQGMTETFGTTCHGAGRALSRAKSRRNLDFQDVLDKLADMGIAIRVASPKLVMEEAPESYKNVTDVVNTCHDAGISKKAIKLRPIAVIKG
# Sequence of VPS53, Q5VIR6 (Q5VIR6 whole entry): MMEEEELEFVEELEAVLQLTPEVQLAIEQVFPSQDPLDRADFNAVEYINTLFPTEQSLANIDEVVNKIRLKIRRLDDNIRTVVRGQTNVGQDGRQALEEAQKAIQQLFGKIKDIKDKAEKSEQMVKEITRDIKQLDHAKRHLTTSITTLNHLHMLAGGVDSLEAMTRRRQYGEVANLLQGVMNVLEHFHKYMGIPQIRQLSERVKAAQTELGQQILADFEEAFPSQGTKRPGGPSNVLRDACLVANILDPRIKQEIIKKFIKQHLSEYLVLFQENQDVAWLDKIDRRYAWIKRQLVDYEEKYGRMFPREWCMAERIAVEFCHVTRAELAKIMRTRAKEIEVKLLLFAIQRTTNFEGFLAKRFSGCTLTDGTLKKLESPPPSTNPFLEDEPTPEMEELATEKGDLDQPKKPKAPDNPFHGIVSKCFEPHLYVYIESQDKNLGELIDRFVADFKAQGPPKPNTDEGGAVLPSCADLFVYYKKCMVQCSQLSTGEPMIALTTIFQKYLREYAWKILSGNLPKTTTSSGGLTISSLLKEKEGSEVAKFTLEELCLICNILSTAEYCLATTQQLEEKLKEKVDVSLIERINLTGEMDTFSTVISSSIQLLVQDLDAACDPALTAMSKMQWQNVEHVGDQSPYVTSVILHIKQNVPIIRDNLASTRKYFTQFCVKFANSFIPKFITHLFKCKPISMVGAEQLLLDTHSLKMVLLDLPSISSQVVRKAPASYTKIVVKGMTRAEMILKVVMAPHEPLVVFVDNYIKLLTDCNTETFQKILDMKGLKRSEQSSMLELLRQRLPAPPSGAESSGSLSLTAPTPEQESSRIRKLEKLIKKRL
# Sequence of TRAPPC6B, Q86SZ2 (Q86SZ2 whole entry): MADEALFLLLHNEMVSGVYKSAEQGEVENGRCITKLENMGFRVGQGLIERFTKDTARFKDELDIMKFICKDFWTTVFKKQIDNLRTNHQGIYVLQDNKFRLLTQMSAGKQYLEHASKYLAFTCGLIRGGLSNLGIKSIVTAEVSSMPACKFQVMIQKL
# Sequence of XRCC6, P12956 (P12956 whole entry): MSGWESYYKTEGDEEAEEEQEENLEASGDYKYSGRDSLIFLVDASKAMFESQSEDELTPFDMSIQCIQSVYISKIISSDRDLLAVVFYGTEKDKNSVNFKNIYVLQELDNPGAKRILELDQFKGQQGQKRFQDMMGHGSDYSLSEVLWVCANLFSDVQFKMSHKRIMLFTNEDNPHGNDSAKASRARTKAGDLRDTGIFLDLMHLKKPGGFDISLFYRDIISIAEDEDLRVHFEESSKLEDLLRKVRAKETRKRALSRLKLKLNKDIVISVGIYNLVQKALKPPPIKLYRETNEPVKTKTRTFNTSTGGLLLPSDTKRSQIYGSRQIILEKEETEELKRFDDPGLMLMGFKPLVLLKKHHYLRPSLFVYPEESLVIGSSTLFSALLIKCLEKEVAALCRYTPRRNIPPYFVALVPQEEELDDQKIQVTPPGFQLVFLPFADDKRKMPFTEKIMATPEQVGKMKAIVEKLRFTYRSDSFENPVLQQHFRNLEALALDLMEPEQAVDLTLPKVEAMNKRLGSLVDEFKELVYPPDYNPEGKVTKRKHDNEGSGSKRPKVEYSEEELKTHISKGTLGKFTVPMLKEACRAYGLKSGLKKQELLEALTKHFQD
# Sequence of STX12, Q86Y82 (Q86Y82 whole entry): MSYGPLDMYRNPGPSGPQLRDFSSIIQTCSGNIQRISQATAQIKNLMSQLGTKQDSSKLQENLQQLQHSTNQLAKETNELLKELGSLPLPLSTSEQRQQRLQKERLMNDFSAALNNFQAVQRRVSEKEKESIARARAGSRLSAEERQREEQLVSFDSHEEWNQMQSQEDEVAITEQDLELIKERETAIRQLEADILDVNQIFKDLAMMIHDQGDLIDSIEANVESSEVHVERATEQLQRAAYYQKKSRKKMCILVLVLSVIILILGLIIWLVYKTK
# Sequence of PSME2 (Q9UL46 whole entry): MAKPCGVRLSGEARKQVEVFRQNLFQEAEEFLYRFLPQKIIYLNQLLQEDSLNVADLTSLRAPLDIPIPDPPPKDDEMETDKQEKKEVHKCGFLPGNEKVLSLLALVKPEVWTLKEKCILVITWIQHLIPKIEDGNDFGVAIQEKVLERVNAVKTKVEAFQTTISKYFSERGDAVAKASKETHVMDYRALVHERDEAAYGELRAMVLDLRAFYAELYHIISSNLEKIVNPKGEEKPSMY
substance,measurement,setting,value
"PSME1, Q06323",cross-linked residues,[1],K190 - K177
"FAM98A, Q8NCA5",cross-linked residues,[2],K277 - K245
"RPS3, P23396",cross-linked residues,[3],K62 - K281
"RPS12, P25398",cross-linked residues,[3],K116 - K299
"SLC25A5, P05141",cross-linked residues,[4],K147 - K147
"SNRNP70, P08621",cross-linked residues,[5],K27 - K54
"PPIB, P23284",cross-linked residues,[6],K98 - K145
"TMED10, P49755",cross-linked residues,[7],K75 - K87
"RANBP1, P43487",cross-linked residues,[8],K150 - K513
"TRAPPC10, P48553",cross-linked residues,[9],K1219 - K167
"TRAPPC6B, Q86SZ2",cross-linked residues,[10],K53 - K102
"TRAPPC14, Q8WVR3",cross-linked residues,[11],K377 - K992
"VAPB, O95292",cross-linked residues,[12],K200 - K205
"STX16, O14662",cross-linked residues,[13],K185 - K192
same,cross-linked residues,[14],K185 - K50
"VPS53, Q5VIR6",cross-linked residues,[15],K126 - K126
"STX12, Q86Y82",cross-linked residues,[16],K245 - K176
"XRCC6, P12956",cross-linked residues,[17],K317 - K282
"YWHAQ, P27348",cross-linked residues,[14],K85 - K29
same,cross-linked residues,[18],K85 - K10
"YWHAG, P61981",cross-linked residues,[19],K10 - K85
"YWHAB, P31946",cross-linked residues,[19],K11 - K85
